# Measured values taken from PubChem BioAssay (NCATS).
# Several values for one entry are separate records, joined by “and”; a condition that tells them apart may be missing. Identical values can stand only once. A number with no mark means an inactive call. Records with an inconclusive call do not appear. Activity calls are given as the source filed them. Unless noted, the call rests on the fitted dose curve; in most records, active means well fitted curve in either direction with a large enough effect (not every such curve was filed as active); inconclusive means small, poorly fitted or top-dose-only effect, or another doubt; inactive means flat fitted curve, though single readings scatter.
# Assays:
# [1] = AP1 Signaling Pathway (AID 357); details: ME-180 AP-1-bla reporter, EGF-induced, beta-lactamase ratio, 5 h; at 17.2 µM (top of the series) unless noted;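 further: ME-180 reporter cells stimulated with EGF at its EC50 level; on the % scale 0 is the no-effect control and ±100 the full control effect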
# How it was run: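 Beta-lactamase reporter under AP-1 response element, ME-180 background. Stimulus: EC50 EGF. Compound exposure 5 h, 37 °C. Detection: CCF4, 2.5 h RT, 460/530 nm. Values: AC50 from titration.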
# [2] = NFAT Signaling Pathway (AID 444); details: Jurkat NFAT-bla M1, carbachol, beta-lactamase ratio, 5 h; at 17.2 µM (top of the series) unless noted;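 further: carbachol stimulus at about its EC50 of 1 µM final; on the % scale 0 is the no-effect control and ±100 the full control effect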
# How it was run: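 Jurkat cells with NFAT-driven β-lactamase reporter and co-expressed M1 receptor, stimulated with carbachol (final 1 uM, ~EC50), compound titration, 5 h at 37 °C. CCF4 loaded 1 h at RT; 460/530 nm ratio gave %activity and AC50.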
# [3] = biological target: Glucocorticoid receptor (Homo sapiens) (UniProt P04150); test: GR-GFP Redistribution (AID 450;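 active means compounds whose dose series gives a full or clear partial fitted curve of increased nuclear translocation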; further: potency means the concentration at half of the fitted maximal effect); details: U2OS GR-GFP nuclear translocation, laser cytometry, 2 h
# [4] = biological target: Glucocorticoid receptor (Homo sapiens) (UniProt P04150); test: GR-EFC Redistribution (AID 451; calls by dose curve; further: potency means the concentration at half of the fitted maximal effect); details: CHO-K1 GR-EFC translocation, beta-gal luminescence, 2 h
# How it was run: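 CHO-K1 cells expressing nuclear EA and GR-ED fragments of b-gal; compounds titrated up to 46 uM final, 2 h at 37 C. GR nuclear translocation read as complemented b-gal luminescence after 1 h RT detection.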
# [5] = biological target: Mitogen-activated protein kinase 10 (Mus musculus) (UniProt Q61831); test: JNK3 AlphaScreen Assay (AID 530);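 further: kinase came from lysate of stimulated human HepG2 cells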; further: potency means the concentration at half of the fitted maximal effect;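 on activity change, negative = inhibition: signal reports phosphorylation of biotinylated GST-cJun 1-79 at Ser73 with 10 µM ATP; on the % scale 0 is the no-effect control and ±100 the full control effect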
# How it was run: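 HepG2 lysate (IL-1b/TNFa pre-activated) + biotin-GST-cJun 1-79 + anti-pSer73 cJun; cpd titration, 15 min RT; ATP 10 uM start; Tris pH 7.6, MgCl2, DTT, vanadate; beads in EDTA buffer; AlphaScreen.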
# [6] = biological target: 3',5'-cyclic-AMP phosphodiesterase 4B (Homo sapiens) (UniProt Q07343); test: qHTS Assay for Inhibitors of PDE-IV (AID 607; active means well fitted activation curve with a large enough effect in the main read-out, with a control signal flat, not every such curve was filed as active; further: % of control where 0% means no effect)
# How it was run: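 The readout is membrane depolarisation from a cAMP-sensing CNG channel, detected with a potential dye at ex 535/em 590. Cells were HEK293-derived (endogenous PDE-IV) at 1000 cells/well, titrated up to 22.9 uM final.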
# [7] = Stat Signaling Pathway (AID 446); details: ME-180 (cervical carcinoma) SIE beta-lactamase reporter, IL-6 stimulated, 5 h; at 17.2 µM (top of the series) unless noted;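 further: ME-180 cervical cancer cells given 40 pM IL-6 alongside compound; SIE-controlled beta-lactamase reporter measured as 460/530 nm FRET emission ratio; on the % scale 0 is the no-effect control and ±100 the full control effect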
# How it was run: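 Emission at 460 and 530 nm (excitation 405 nm) reports SIE-controlled beta-lactamase in ME-180 cells. Cells received compound with 40 pM IL-6 for 5 hrs at 37 C; data scaled between 300 pM IL-6 and 125 nM JAK-inhibitor controls.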
# [8] = Cell Viability - BJ (AID 421; calls by dose curve;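 further: potency means the concentration at half of the fitted maximal effect; cells exposed to compound for 40 hours at 37 °C before readout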); details: BJ fibroblast viability, qHTS
# How it was run: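 Cytotoxicity in human BJ foreskin fibroblasts is scored as loss of cellular ATP after a 40-hour exposure, measured by luciferase luminescence. Controls are DMSO and 100 uM tamoxifen.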
# [9] = Cell Viability - Jurkat (AID 426;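 active means dose-dependent loss of cell ATP signal giving a full or clear fitted curve, ranked by lower potency value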;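 further: potency means the concentration at half of the fitted maximal effect; cells exposed to compound for 40 hours at 37 °C before ATP read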); details: qHTS
# How it was run: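 Luminescent ATP read-out (CellTiter-Glo, 20 min at room temperature) after 40 hr compound exposure at 37 °C of Jurkat E6-1 cells, 5000/well. Decreased ATP taken as cytotoxicity; AC50 from standard Hill equation.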
# [10] = Cell Viability - Hek293 (AID 427;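 active means compounds whose dose-response curve shows a full or clear partial loss of cell viability, called from curve shape rather than a numeric limit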;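 further: potency means the concentration at half of the fitted maximal effect; cells exposed to compound for 40 hours at 37 °C before reading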); details: qHTS
# How it was run: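 qHTS, human embryonic kidney (adenovirus-transformed) cells; 40 hr cpd, 37 °C; CellTiter-Glo ATP luminescence. Norm: DMSO = 0, 100 uM tamoxifen = 100% inhibition. Hill-fit AC50.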
# [11] = Cell Viability - HepG2 (AID 433; calls by dose curve;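 further: potency means the concentration at half of the fitted maximal effect; potency for ATP loss meaning cytotoxicity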); details: qHTS
# How it was run: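 Read-out is luciferase-based quantitation of cellular ATP as a measure of viable HepG2 cells after 40 h treatment at 37 °C. Signal decrease is scaled between DMSO-only and 100 uM tamoxifen controls, with AC50 fitted by the Hill equation.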
# [12] = Cell Viability - SK-N-SH (AID 435; calls by dose curve; further: potency means the concentration at half of the fitted maximal effect); details: SK-N-SH neuroblastoma cell viability qHTS
# How it was run: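 Luminescent ATP signal served as the viability read-out after 40 hours of compound treatment of human neuroblastoma SK-N-SH cells. Concentration-response data, scaled between DMSO and 100 uM tamoxifen, gave AC50 values by standard Hill modeling.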
# [13] = Cell Viability - N2a (AID 540; active means well fitted curve in the direction sought with a large enough effect; an effect the other way counts as inactive or inconclusive; further: nearly all actives have a fitted effect of over 45% in size; further: potency means the concentration at half of the fitted maximal effect;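 on activity change, negative = cytotoxicity: plate controls were DMSO alone for no effect and tamoxifen control for full effect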); details: N2a mouse neuroblastoma cell viability; activity change, negative = cytotoxicity: at 92.2 µM (top of the series)
# How it was run: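 N2a mouse neuroblastoma, 1500 cells/well, 5 hr settle; compound 40 hr, 37 °C; CellTiter-Glo 20 min RT; luminescence; Hill-fit AC50.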
# [14] = Cell Viability - NIH 3T3 (AID 541; active means well fitted curve in the direction sought with a large enough effect; an effect the other way counts as inactive or inconclusive; further: nearly all actives have a fitted effect of over 25% in size; further: potency means the concentration at half of the fitted maximal effect;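 on activity change, negative = cytotoxicity: plate controls were DMSO alone for no effect and tamoxifen positive control for full effect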); details: NIH 3T3 cell viability, qHTS; activity change, negative = cytotoxicity: at 92.2 µM (top of the series)
# How it was run: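 qHTS format; 40 hr compound exposure, 37 °C; CellTiter-Glo luminescence (cellular ATP) read-out after 20 min at RT. Decrease in ATP = cytotoxicity; AC50 from standard Hill fit.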
# [15] = Cell Viability - H-4-II-E (AID 543; active means well fitted curve in the direction sought with a large enough effect; an effect the other way counts as inactive or inconclusive; further: nearly all actives have a fitted effect of over 35% in size; further: potency means the concentration at half of the fitted maximal effect)
# How it was run: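 qHTS, rat hepatoma H-4-II-E, 1500 cells/well; 40 hr compound exposure, 37 °C; CellTiter-Glo ATP luminescence after 20 min RT; AC50 by standard Hill fit.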
# [16] = Cell Viability - SH-SY5Y (AID 544; active means well fitted curve in the direction sought with a large enough effect; an effect the other way counts as inactive or inconclusive; further: nearly all actives have a fitted effect of over 55% in size; further: potency means the concentration at half of the fitted maximal effect;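 on viability change, negative = cytotoxic: 0% = DMSO alone and -100% = 100 µM tamoxifen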); details: SH-SY5Y neuroblastoma cell viability; viability change, negative = cytotoxic: at 92.2 µM (top of the series)
# How it was run: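 SH-SY5Y, 1500 cells/well, 5 hr pre-incubation 37 °C; cpd 40 hr 37 °C; CellTiter-Glo 20 min RT; luminescence (ATP) read. qHTS concentration-response, Hill fit → AC50. Tamoxifen, doxorubicin as positive controls.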
# [17] = Cell Viability - Renal Proximal Tubule (AID 545; active means well fitted curve in the direction sought with a large enough effect; an effect the other way counts as inactive or inconclusive; further: nearly all actives have a fitted effect of over 40% in size; further: potency means the concentration at half of the fitted maximal effect;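 on activity change, negative = cytotoxicity: 0% = DMSO only and -100% = 100 µM tamoxifen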)
# How it was run: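 Luminescent ATP signal (CellTiter-Glo) served as the viability read-out after 40 hr compound exposure of freshly isolated rat proximal tubule cells at 37 °C. Concentration-dependent ATP loss was fitted with the Hill equation to give AC50.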
# [18] = Cell Viability - Mesenchymal (AID 546; active means well fitted curve in the direction sought with a large enough effect; an effect the other way counts as inactive or inconclusive;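 further: cells exposed to compound for 40 hours before reading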; further: potency means the concentration at half of the fitted maximal effect;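 on activity change, negative = cytotoxicity: 0% = DMSO only and -100% = 100 µM tamoxifen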)
# How it was run: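 Human renal mesenchymal cells (glomerulus-derived), 1000 cells/well, 5 hr 37 °C pre-incubation; compound 40 hr, 37 °C; CellTiter-Glo, 20 min RT; luminescence; AC50 via Hill equation.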
# [19] = Cellular Toxicity (caspase-3) Jurkat (AID 655; active means well fitted curve in the direction sought with a large enough effect; an effect the other way counts as inactive or inconclusive;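 further: cells exposed to compound for 16 h at 37 °C before reading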)
# How it was run: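 5000 Jurkat cells/well; compound 16 hr, 37 °C; Caspase-Glo 3/7 added, 20 min RT; luminescence read. Norm: DMSO = 0%, tamoxifen 100 uM = 100%. AC50, Hill model.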
# [20] = biological target: Cytochrome P450 1A2 (Homo sapiens) (UniProt P05177); test: p450-cyp1a2 (AID 410; calls by dose curve; further: potency means the concentration at half of the fitted maximal effect;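 on activity change, negative = inhibition: -100% = full effect of reference inhibitor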)
# How it was run: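 20nM CYP1A2, 100uM Luciferin-ME (=Km), 100mM KPO4; cpd 10 min RT; +NADPH regen, 60 min RT; stop/detect 20 min; luminescence. Normalized to furafylline 57 uM = full inhibition.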
# Chain of Glucocorticoid receptor (Homo sapiens) (P04150 whole entry, looked up, the tested form may be a part): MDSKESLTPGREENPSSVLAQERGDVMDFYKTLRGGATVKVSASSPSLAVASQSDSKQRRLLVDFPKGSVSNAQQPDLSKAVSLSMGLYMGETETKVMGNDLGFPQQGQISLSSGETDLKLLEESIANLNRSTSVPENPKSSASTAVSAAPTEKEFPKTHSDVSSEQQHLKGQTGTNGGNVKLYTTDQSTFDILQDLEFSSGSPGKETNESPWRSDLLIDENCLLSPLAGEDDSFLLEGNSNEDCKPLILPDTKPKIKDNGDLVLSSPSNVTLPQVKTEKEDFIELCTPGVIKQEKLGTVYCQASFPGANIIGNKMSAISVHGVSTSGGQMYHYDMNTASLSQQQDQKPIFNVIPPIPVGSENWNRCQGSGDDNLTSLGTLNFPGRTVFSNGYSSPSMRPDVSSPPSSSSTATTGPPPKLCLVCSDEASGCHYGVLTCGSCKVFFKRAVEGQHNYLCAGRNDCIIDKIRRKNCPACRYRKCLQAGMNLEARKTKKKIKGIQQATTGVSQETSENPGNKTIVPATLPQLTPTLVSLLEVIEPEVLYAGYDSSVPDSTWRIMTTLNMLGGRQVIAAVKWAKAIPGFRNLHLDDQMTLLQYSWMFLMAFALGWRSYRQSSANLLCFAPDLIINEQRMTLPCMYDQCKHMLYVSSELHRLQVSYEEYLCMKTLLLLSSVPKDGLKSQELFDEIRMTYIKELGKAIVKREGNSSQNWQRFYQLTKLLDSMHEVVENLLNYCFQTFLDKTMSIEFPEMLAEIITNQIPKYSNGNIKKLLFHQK
# Chain of 3',5'-cyclic-AMP phosphodiesterase 4B (Homo sapiens) (Q07343 whole entry, looked up): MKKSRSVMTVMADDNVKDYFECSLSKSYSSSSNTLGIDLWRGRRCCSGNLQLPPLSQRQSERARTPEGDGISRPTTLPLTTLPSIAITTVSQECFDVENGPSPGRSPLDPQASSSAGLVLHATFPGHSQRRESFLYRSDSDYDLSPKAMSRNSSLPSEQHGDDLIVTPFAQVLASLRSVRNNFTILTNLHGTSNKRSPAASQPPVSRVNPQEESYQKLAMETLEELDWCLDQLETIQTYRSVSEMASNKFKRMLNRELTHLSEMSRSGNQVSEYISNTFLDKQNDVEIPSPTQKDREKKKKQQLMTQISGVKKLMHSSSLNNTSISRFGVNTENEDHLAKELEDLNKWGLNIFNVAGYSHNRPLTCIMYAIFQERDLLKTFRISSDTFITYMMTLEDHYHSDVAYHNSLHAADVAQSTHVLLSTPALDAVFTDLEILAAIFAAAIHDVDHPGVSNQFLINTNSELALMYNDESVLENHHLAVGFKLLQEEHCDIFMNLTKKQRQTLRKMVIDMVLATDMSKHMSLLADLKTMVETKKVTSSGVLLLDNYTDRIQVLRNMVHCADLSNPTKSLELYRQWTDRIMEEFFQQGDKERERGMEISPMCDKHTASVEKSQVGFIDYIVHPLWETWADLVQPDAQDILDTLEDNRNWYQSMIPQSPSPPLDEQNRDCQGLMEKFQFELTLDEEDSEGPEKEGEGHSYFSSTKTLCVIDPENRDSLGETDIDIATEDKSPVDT
# Chain of Cytochrome P450 1A2 (Homo sapiens) (P05177 whole entry, looked up): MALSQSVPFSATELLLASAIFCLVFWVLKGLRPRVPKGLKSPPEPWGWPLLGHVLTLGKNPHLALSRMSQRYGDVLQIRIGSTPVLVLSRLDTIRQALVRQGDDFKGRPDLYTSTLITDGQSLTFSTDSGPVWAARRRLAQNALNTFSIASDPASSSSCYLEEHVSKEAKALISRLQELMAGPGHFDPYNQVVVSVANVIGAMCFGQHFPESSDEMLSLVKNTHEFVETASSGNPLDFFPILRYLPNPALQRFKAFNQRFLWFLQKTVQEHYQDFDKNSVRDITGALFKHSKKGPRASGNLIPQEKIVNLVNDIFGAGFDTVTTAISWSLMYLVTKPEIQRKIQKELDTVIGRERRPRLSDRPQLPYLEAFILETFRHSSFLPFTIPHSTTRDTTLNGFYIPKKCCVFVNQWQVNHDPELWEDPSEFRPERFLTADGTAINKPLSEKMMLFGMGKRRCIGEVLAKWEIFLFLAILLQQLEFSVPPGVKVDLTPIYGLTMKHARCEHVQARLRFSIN
smiles,measurement,setting,value
COc1cc2ncnc(Nc3cccc(Cl)c3)c2cc1OC,"activity change, negative = inhibition",[1],-106% [at 38 µM] (active)
same,"activity change, negative = inhibition",[2],3.52% [at 38 µM]
same,Potency,[3],> 46 µM
same,Potency,[4],> 46 µM
same,Potency,[5],inactive
same,outcome,[6],inactive
Nc1[nH]c(=O)ncc1F,"activity change, negative = inhibition",[1],0.602%
same,"activity change, negative = inhibition",[2],0.663%
same,"activity, negative = inhibition",[7],-4.22%
same,Potency,[3],> 20.6 µM
same,Potency,[4],> 20.6 µM
same,Potency,[5],inactive
same,outcome,[6],inactive
COc1ccccc1OCC(O)COC(N)=O (stereo not drawn),"activity change, negative = inhibition",[1],9.66%
same,"activity change, negative = inhibition",[2],-29.9%
same,"activity, negative = inhibition",[7],6.13%
same,Potency,[3],> 20.6 µM
CN(C)c1ccc(C(=C2C=CC(=[N+](C)C)C=C2)c2ccc(N(C)C)cc2)cc1,Potency,[8],5.35 µM (active)
same,Potency,[9],2.75 µM (active)
same,Potency,[10],5.18 µM (active)
same,Potency,[11],8.58 µM (active)
same,Potency,[12],1.8 µM (active)
same,Potency,[5],2 µM (active)
same,Potency,[13],0.794 µM (active)
same,Potency,[14],1 µM (active)
same,Potency,[15],2 µM (active)
same,Potency,[16],1.58 µM (active)
same,Potency,[17],12.6 µM (active)
same,Potency,[18],2.51 µM (active)
Clc1ccccc1CN1CCc2sccc2C1,"activity change, negative = inhibition",[1],-15.6% and -18.3%
same,"activity, negative = inhibition",[7],1.54% and 0.607%
same,Potency,[5],inactive
O=C(O)c1cn(C2CC2)c2cc(N3CCNCC3)c(F)cc2c1=O,"activity change, negative = inhibition",[1],3.13%
same,"activity change, negative = inhibition",[2],6.31%
same,"activity, negative = inhibition",[7],11.7%
same,Potency,[5],inactive
O=S(=O)(c1cccc2cnccc12)N1CCCNCC1,"activity change, negative = inhibition",[2],-20.4%
NS(=O)(=O)c1cc2c(cc1Cl)NC(C(Cl)Cl)NS2(=O)=O (stereo not drawn),"activity change, negative = inhibition",[1],12.3%
same,"activity, negative = inhibition",[7],2.72%
Nc1nc(F)nc2c1ncn2[C@@H]1O[C@H](CO)[C@@H](O)[C@@H]1O,"activity change, negative = inhibition",[1],-4.13%
same,"activity, negative = inhibition",[7],7.84%
same,Potency,[3],> 20.6 µM
C[C@]12C=CC(=O)C=C1CC[C@@H]1[C@@H]2C(=O)C[C@@]2(C)[C@H]1CC[C@]2(O)C(=O)CO,Potency,[8],> 92 µM
same,Potency,[9],> 92 µM
same,Potency,[10],> 92 µM
same,Potency,[11],> 92 µM
same,Potency,[12],> 92 µM
same,Potency,[5],inactive
same,Potency,[13],inactive
same,"activity change, negative = cytotoxicity",[14],-17%
same,Potency,[15],inactive
same,Potency,[16],inactive
same,Potency,[17],inactive
same,Potency,[18],inactive
same,outcome,[19],inactive
CC(=O)Oc1ccccc1C(=O)Nc1ncc([N+](=O)[O-])s1,Potency,[9],30.6 µM (active)
same,Potency,[10],32.6 µM (active)
same,Potency,[12],20.7 µM (active)
same,Potency,[13],25.1 µM (active)
same,Potency,[14],31.6 µM (active)
same,Potency,[15],31.6 µM (active)
same,Potency,[16],25.1 µM (active)
same,Potency,[17],25.1 µM (active)
same,outcome,[19],inactive
N=C(N)c1ccc(OCCCCCOc2ccc(C(=N)N)cc2)cc1,Potency,[11],> 92 µM
same,Potency,[12],> 92 µM
same,"activity, negative = inhibition",[7],15.4%
same,Potency,[3],> 20.6 µM
same,Potency,[4],> 20.6 µM
same,Potency,[5],inactive
same,Potency,[13],15.8 µM (active)
same,"activity change, negative = cytotoxicity",[14],-80.1% (active)
same,Potency,[16],inactive
same,outcome,[6],inactive
same,outcome,[19],inactive
COc1cc([C@@H]2c3cc4c(cc3[C@H](O)[C@H]3COC(=O)[C@H]23)OCO4)cc(OC)c1OC,"activity change, negative = inhibition",[1],20.7%
same,"activity, negative = inhibition",[7],6.38%
C1CCC(C(CC2CCCCN2)C2CCCCC2)CC1 (stereo not drawn),"activity change, negative = inhibition",[1],22.4%
same,"activity, negative = inhibition",[7],5.25%
same,Potency,[3],> 20.6 µM
Cc1ccc(S(=O)(=O)N[C@@H](Cc2ccccc2)C(=O)CCl)cc1,"activity, negative = inhibition",[7],-65.8% [at 38 µM] (active)
same,Potency,[3],> 46 µM
same,Potency,[4],> 46 µM
same,Potency,[5],inactive
O=C(O)c1cccnc1,Potency,[20],inactive
same,"activity change, negative = inhibition",[2],-4.12%
same,"activity, negative = inhibition",[7],3.94%
same,Potency,[5],inactive
same,outcome,[6],inactive
CCC(=O)O[C@]1(C(=O)CCl)[C@@H](C)C[C@H]2[C@@H]3CCC4=CC(=O)C=C[C@]4(C)[C@@]3(F)[C@@H](O)C[C@@]21C,"activity change, negative = inhibition",[1],3.85%
same,"activity change, negative = inhibition",[2],-24.5%
same,"activity, negative = inhibition",[7],-5.77%
same,Potency,[3],< 5.9e-06 µM (active)
CCN(CC)CC#CCOC(=O)C(O)(c1ccccc1)C1CCCCC1 (stereo not drawn),"activity change, negative = inhibition",[1],-4.6%
same,"activity change, negative = inhibition",[2],-93% (active)
same,"activity, negative = inhibition",[7],0.633%
same,Potency,[3],> 20.6 µM
CCn1cc(C(=O)O)c(=O)c2cc(F)c(N3CCNCC3)cc21,"activity change, negative = inhibition",[1],-6.52% and 0.998%
same,"activity change, negative = inhibition",[2],1.51% and 17.3%
same,"activity, negative = inhibition",[7],1.48% and 7%
same,Potency,[3],> 20.6 µM
same,Potency,[4],> 20.6 µM
same,Potency,[5],inactive
same,outcome,[6],inactive
Cc1ccnc2c1NC(=O)c1cccnc1N2C1CC1,Potency,[8],> 92 µM
same,Potency,[9],> 92 µM
same,Potency,[10],> 92 µM
same,Potency,[11],> 92 µM
same,Potency,[12],> 92 µM
same,Potency,[5],inactive
same,Potency,[13],inactive
same,"activity change, negative = cytotoxicity",[14],-11%
same,Potency,[15],inactive
same,Potency,[16],inactive
same,Potency,[17],inactive
same,Potency,[18],inactive
same,outcome,[19],inactive
CC1=CC(=O)c2ccccc2C1=O,Potency,[20],0.158 µM (active)
same,"activity change, negative = inhibition",[2],-115% (active)
same,Potency,[3],> 20.6 µM
same,Potency,[4],> 20.6 µM
same,Potency,[5],inactive
same,outcome,[6],inactive
